Data as given in PubChem BioAssay (Tox21).
Values joined by “and” are separate entries in the source; they are usually repeats but may differ in a detail not shown here. Identical values can stand only once. Inconclusive results are not listed. Entries that show only a call come without a potency. Active and inactive are the calls of the source. Unless noted, the call rests on the fitted dose curve; in most records, active means well fitted curve in the direction sought with a large enough effect in the repeat runs; inconclusive means weak or mixed curves; inactive means no such curve, though single readings can be large; an effect the other way counts as inactive or inconclusive.

Tests used:
[1] = qHTS assay for small molecule agonists of the p53 signaling pathway (AID 651631; calls by dose curve; further: nearly all actives have a fitted effect of over 15% in size; further: potency means the concentration at half of the fitted maximal effect)
In short: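 HCT-116 cells carrying a stable p53 response element–beta-lactamase reporter were plated, rested 5 h at 37 °C, then exposed to compound in DMSO for 16 h at 37 °C; reporter activity was read as FRET substrate fluorescence after 2 h at room temperature.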

[2] = qHTS assay for small molecule agonists of the p53 signaling pathway - cell viability (AID 651633; calls by dose curve; further: nearly all actives have a fitted effect of over 30% in size; further: potency means the concentration at half of the fitted maximal effect)
In short: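 Viability counter-read: CellTiter-Glo luminescence (30 min, room temperature) in the same p53RE-bla plates. These plates had been exposed to compounds for 16 h at 37 C.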

[3] = qHTS assay for small molecules that induce genotoxicity in human embryonic kidney cells expressing luciferase-tagged ATAD5 - cell viability (AID 651634; calls by dose curve; further: nearly all actives have a fitted effect of over 25% in size; further: potency means the concentration at half of the fitted maximal effect)
In short: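 After 15.5 hr incubation with compound at 37C, 5% CO2, HEK293T ATAD5-luciferase cells received CellTiter-Fluor reagent; fluorescence intensity was quantified following 30 min at 37C.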

[4] = qHTS assay for small molecule disruptors of the mitochondrial membrane potential - cell viability (AID 720634; calls by dose curve;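 further: human HepG2 liver cancer cells; series mostly up to about 83 µM; nearly all actives have a fitted effect of over 20% in size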)
In short: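 ATP-based luminescent viability readout (CellTiter-Glo, 30 min, room temperature) in HepG2 cells multiplexed with the m-MPI membrane potential dye; compound exposure lasted 1 hr at 37 C.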

[5] = qHTS assay for small molecule disruptors of the mitochondrial membrane potential (AID 720635); further: potency means the concentration at half of the fitted maximal effect
In short: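 Mitochondrial membrane potential tracked with Mito-MPS dye, red aggregates (ex 540/em 590 nm) against green monomers (ex 490/em 535 nm). Compound treatment 1 hr at 37C, dye 30 min in HepG2.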

[6] = qHTS assay to test for compound auto fluorescence at 590 nm (red) in HepG2 cells (AID 720674); further: potency means the concentration at half of the fitted maximal effect
In short: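 We screened compounds on adherent HepG2 cells, incubating them for an hour at 37 C in 5% CO2 before reading emission at 590 nm under 540 nm excitation; values reflect equivalence to Rose Bengal sodium fluorescence.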

[7] = qHTS assay to test for compound auto fluorescence at 535 nm (green) in HepG2 cells (AID 720675); further: potency means the concentration at half of the fitted maximal effect
[8] = qHTS assay to test for compound auto fluorescence at 460 nm (blue) in HEK293 cells (AID 720678)
In short: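 HEK293 cells (2,000 per well, medium with 10% dialyzed FBS) attached for 4-5 hr at 37C, then received compound and stood overnight at 37C, 5% CO2. Blue fluorescence was read at Ex/Em 405/460 nm and expressed relative to triamterene.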

[9] = qHTS assay to test for compound auto fluorescence at 590 nm (red) in HEK293 cells (AID 720679); further: potency means the concentration at half of the fitted maximal effect
In short: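 HEK293 cells (2,000/well, medium with 10% dialyzed FBS) attached for 4-5 hr at 37C, received 23 nL compound and were incubated overnight at 37C, 5% CO2. Red fluorescence was then read at 540/590nm Ex/Em, referenced to Rose Bengal sodium.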

[10] = qHTS assay for small molecules that induce genotoxicity in human embryonic kidney cells expressing luciferase-tagged ATAD5 (AID 651632); further: nearly all actives have a fitted effect of over 15% in size
In short: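 Quantitative HTS in HEK293T expressing luciferase-tagged ATAD5, whose levels rise upon DNA damage. Exposure ran 16 hr at 37C and 5% CO2, with luminescence read 30 min after Amplite addition at room temperature.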
Tags describe the fitted curve by direction and shape or compound fluorescence and quenching.

Oc1ccccc1
Potency [1]: inactive
Potency [2]: inactive
Potency [3]: inactive
Potency [4]: inactive
Potency [5]: inactive
Potency [6]: inactive
Potency [7]: inactive
Potency [8]: inactive
Potency [9]: inactive

Nc1ccc(O)c([N+](=O)[O-])c1
Potency [10]: inactive
Potency [2]: inactive
Potency [3]: 53.9 µM (active)
Potency [5]: 3.03 µM (active)
Potency [6]: inactive
Potency [7]: inactive
Potency [8]: inactive
Potency [9]: inactive

Cc1cccc(C)c1
Potency [10]: inactive
Potency [2]: inactive
Potency [3]: inactive
Potency [4]: inactive
Potency [5]: inactive
Potency [6]: inactive
Potency [7]: inactive
Potency [8]: inactive
Potency [9]: inactive

CN1CCc2cccc3c2[C@H]1Cc1ccc(O)c(O)c1-3
Potency [10]: inactive
Potency [2]: inactive
Potency [3]: inactive
Potency [4]: inactive
Potency [5]: inactive
Potency [6]: inactive
Potency [7]: inactive
Potency [8]: inactive
Potency [9]: inactive

C[C@](N)(Cc1ccc(O)c(O)c1)C(=O)O
Potency [1]: inactive
Potency [10]: inactive
Potency [2]: inactive
Potency [3]: inactive
Potency [6]: inactive
Potency [7]: inactive
Potency [8]: inactive
Potency [9]: inactive

CCCCCCCCCCCC[N+](C)(C)Cc1ccccc1
Potency [10]: inactive
Potency [2]: 18.8 µM (active) and 47.6 µM (active) and 29.7 µM (active)
Potency [3]: 26.8 µM (active) and 74.5 µM (active)
Potency [5]: 8.41 µM (active) and 19 µM (active) and 21 µM (active)
Potency [6]: inactive
Potency [7]: inactive
Potency [8]: inactive
Potency [9]: inactive

NC(=O)n1c(O)c(C(=O)c2cccs2)c2cc(Cl)ccc21
Potency [1]: 5.96 µM (active)
Potency [10]: inactive
Potency [2]: 8.41 µM (active)
Potency [4]: inactive
Potency [5]: 11.9 µM (active)
Potency [6]: inactive
Potency [7]: inactive
Potency [8]: inactive
Potency [9]: inactive

CC1(C)S[C@@H]2[C@H](NC(=O)[C@H](N)c3ccccc3)C(=O)N2[C@H]1C(=O)O
Potency [1]: inactive
Potency [10]: inactive
Potency [2]: inactive
Potency [3]: inactive
Potency [6]: inactive
Potency [7]: inactive
Potency [8]: inactive
Potency [9]: inactive

O=C1O[C@H]([C@@H](O)CO)C(O)=C1O
Potency [1]: inactive
Potency [10]: inactive
Potency [3]: inactive
Potency [5]: inactive
Potency [6]: inactive
Potency [7]: inactive
Potency [8]: inactive
Potency [9]: inactive

CC(=O)Nc1c(I)c(NC(C)=O)c(I)c(C(=O)O)c1I
Potency [10]: inactive
Potency [2]: inactive
Potency [3]: inactive
Potency [5]: inactive
Potency [6]: inactive
Potency [7]: inactive
Potency [8]: inactive
Potency [9]: inactive

Cc1cc(C)nc(NS(=O)(=O)c2ccc(N)cc2)n1
Potency [1]: inactive
Potency [2]: inactive
Potency [3]: inactive
Potency [4]: inactive
Potency [5]: inactive
Potency [6]: inactive
Potency [7]: inactive
Potency [8]: inactive
Potency [9]: inactive

CN(C)CCOC(c1ccccc1)c1ccccc1
Potency [10]: inactive
Potency [2]: inactive
Potency [3]: inactive
Potency [5]: inactive
Potency [6]: inactive
Potency [7]: inactive
Potency [8]: inactive
Potency [9]: inactive

O=C1c2c(O)cccc2Cc2cccc(O)c21
Potency [1]: inactive
Potency [10]: inactive
Potency [2]: inactive
Potency [3]: inactive
Potency [6]: inactive
Potency [7]: inactive
Potency [8]: inactive
Potency [9]: inactive

Nc1c(N=Nc2ccc(-c3ccc(N=Nc4cc(S(=O)(=O)O)c5ccccc5c4N)cc3)cc2)cc(S(=O)(=O)O)c2ccccc12
Potency [10]: inactive
Potency [2]: inactive
Potency [3]: 13.3 µM (active) and 27.3 µM (active)
Potency [5]: 17.2 µM (active)
Potency [6]: inactive
Potency [7]: inactive
Potency [8]: inactive
Potency [9]: inactive

Nc1ccc(S(N)(=O)=O)cc1
Potency [1]: inactive
Potency [2]: inactive
Potency [3]: inactive
Potency [4]: inactive
Potency [5]: inactive
Potency [6]: inactive
Potency [7]: inactive
Potency [8]: inactive
Potency [9]: inactive

C=CCc1ccc(O)c(OC)c1
Potency [1]: inactive
Potency [10]: inactive
Potency [2]: inactive
Potency [3]: inactive
Potency [6]: inactive
Potency [7]: inactive
Potency [8]: inactive
Potency [9]: inactive

CN[C@H]1CC[C@@H](c2ccc(Cl)c(Cl)c2)c2ccccc21
Potency [10]: inactive
Potency [2]: 29.8 µM (active)
Potency [3]: inactive
Potency [4]: inactive
Potency [6]: inactive
Potency [7]: inactive
Potency [8]: inactive
Potency [9]: inactive

O=C1OC2(c3ccccc31)c1cc(Br)c(O)c(Br)c1Oc1c2cc(Br)c(O)c1Br
Potency [10]: inactive
Potency [2]: inactive
Potency [3]: 21.1 µM (active) and 1.56 µM (active) and 19.9 µM (active)
Potency [4]: inactive
Potency [6]: 3.16 µM (active) and 2.51 µM (active)
Potency [7]: 12.6 µM (active) and 4.47 µM (active) and 17.8 µM (active)
Potency [8]: inactive
Potency [9]: 5.01 µM [fluorescent] (active) and 4.47 µM [fluorescent] (active) and 3.55 µM [fluorescent] (active)

O=c1[nH]cnc2c1ncn2[C@H]1CC[C@@H](CO)O1
Potency [10]: inactive
Potency [3]: inactive
Potency [4]: inactive
Potency [5]: inactive
Potency [6]: inactive
Potency [7]: inactive
Potency [8]: inactive
Potency [9]: inactive

CCN(CC)C(=O)c1cccc(C)c1
Potency [10]: inactive
Potency [2]: inactive
Potency [3]: inactive
Potency [6]: inactive
Potency [7]: inactive
Potency [8]: inactive
Potency [9]: inactive

C=C(C)C(=O)OCC(C)O (stereo not given)
Potency [10]: inactive
Potency [2]: inactive
Potency [3]: inactive
Potency [6]: inactive
Potency [7]: inactive
Potency [8]: inactive
Potency [9]: inactive

CCCC[P+](CCCC)(CCCC)CCCC
Potency [2]: inactive
Potency [3]: inactive
Potency [4]: inactive
Potency [5]: inactive
Potency [6]: inactive
Potency [7]: inactive
Potency [8]: inactive
Potency [9]: inactive
